Inconclusive results are not listed. A call without a number means that no potency is given here. A number with no mark means an inactive call. Calls of active or inactive are those of the source. Unless noted, the call rests on the fitted dose curve; in most records, active means well fitted curve in the direction sought with a large enough effect in the repeat runs; inconclusive means weak or mixed curves; inactive means no such curve, though single readings can be large; an effect the other way counts as inactive or inconclusive.
What was measured:
[1] = qHTS assay to identify small molecule agonists of the vitamin D receptor (VDR) signaling pathway - cell viability counter screen (AID 743224); further: series mostly up to about 63 µM; nearly all actives have a fitted effect of over 50% in size
Procedure, shortened: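 VDR-bla cell line, quantitative HTS format; 16 h compound incubation (37C, 5% CO2); ATP-based CellTiter-Glo luminescence measured in the reporter assay wells.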

[2] = qHTS assay to identify small molecule antagonists of the vitamin D receptor (VDR) signaling pathway - cell viability counter screen (AID 743225); further: nearly all actives have a fitted effect of over 50% in size
Procedure, shortened: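 VDR-bla HEK 293T cells, 4 h pre-incubation at 37C, then compound plus 1-alpha,25-dihydroxyvitamin D3 (3 nM final) for 16 h. After the beta-lactamase FRET read, CellTiter-Glo was added to the same wells; luminescence after 30 min at room temperature.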

[3] = qHTS assay to identify small molecule agonists of the NFkB signaling pathway - cell viability counter screen (AID 1159515; calls by dose curve; further: series mostly up to about 61 µM; nearly all actives have a fitted effect of over 55% in size)
Procedure, shortened: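 Viability in NFkB-bla ME-180 cells was measured by CellTiter-Glo luminescence, 30 min room temperature, in wells already treated 5 hr with compounds and read for reporter FRET.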

[4] = qHTS assay to identify small molecule agonists of the endoplasmic reticulum stress response signaling pathway (AID 1159516; active means well fitted activation curve with a large enough effect in the signal ratio in the repeat runs, not every such curve was filed as active; the % refers to the signal ratio)
Procedure, shortened: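 ER stress element reporter (bla) in HeLa. 1,500 cells/well, overnight attachment; 5 hr compound; 2 hr RT substrate; dual-emission fluorescence.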

[5] = qHTS assay to identify small molecule agonists of the endoplasmic reticulum stress response signaling pathway - cell viability counter screen (AID 1159517; calls by dose curve;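 further: HeLa cells carrying an ER stress response element beta-lactamase reporter; series mostly up to about 61 µM; nearly all actives have a fitted effect of over 50% in size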)
Procedure, shortened: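 Counter-screen wells were identical to the reporter wells. Cells were plated at 1,500 per well and dosed for 5 hr, then read for luminescence 30 min after CellTiter-Glo addition.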

[6] = qHTS assay to identify small molecule antagonists of the retinoid-related orphan receptor gamma (ROR-gamma) signaling pathway - cell viability counter screen (AID 1159520); further: nearly all actives have a fitted effect of over 50% in size
Procedure, shortened: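 Tet-on ROR gamma CHO cells were given compounds for 2 hr, then doxycycline hyclate at 1 uM final, and incubated 16 hr at 37 C. Viability was measured as ATP content by CellTiter-Glo luminescence.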

[7] = target: Nuclear receptor ROR-gamma (Homo sapiens) (UniProt P51449); assay: qHTS assay to identify small molecule antagonists of the retinoid-related orphan receptor gamma (ROR-gamma) signaling pathway (AID 1159521; further: nearly all actives have a fitted effect of over 50% in size; further: potency means the concentration at half of the fitted maximal effect)
Procedure, shortened: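 Tet-on RORγ CHO cells carrying a ROR response element–luciferase reporter were pretreated with compounds for 2 h, then induced with 1 uM (final) doxycycline hyclate for 16 h at 37 C. Antagonism was read as decreased ONE-Glo luminescence.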

[8] = qHTS assay to identify small molecule agonists of the AP-1 signaling pathway - cell viability counter screen (AID 1159525; calls by dose curve; further: nearly all actives have a fitted effect of over 55% in size)
Procedure, shortened: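 AP-1-bla ME-180 cells in Opti-MEM with 0.5% dialyzed FBS, compound exposure 5 h at 37 C in 15-point titration. Viability read in the same wells as ATP content by CellTiter-Glo luminescence, normalised to tetra-n-octylammonium bromide and DMSO controls.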

[9] = qHTS assay to identify small molecule agonists of the AP-1 signaling pathway (AID 1159526; calls by dose curve)
[10] = target: Retinoic acid receptor RXR-alpha (Homo sapiens) (UniProt P19793); assay: qHTS assay to identify small molecule agonists of the RXR signaling pathway (AID 1159527; calls by dose curve; further: nearly all actives have a fitted effect of over 35% in size)
Procedure, shortened: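 GeneBLAzer RXR-alpha-UAS-bla HEK 293T cells in medium with 2% charcoal-stripped FBS, pre-incubated 5 hr at 37 C, then exposed to compounds 16 hr. Beta-lactamase reporter read by FRET substrate, 2 hr room temperature, 460/530 nm emission.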

[11] = qHTS assay to identify small molecule agonists of the RXR signaling pathway - cell viability counter screen (AID 1159529)
Procedure, shortened: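 RXR-alpha-UAS-bla HEK 293T cells in medium with 2% charcoal-stripped FBS were preincubated 5 hr, then exposed to compounds for 16 hr at 37 C. Viability was read as CellTiter-Glo luminescence after 30 min at room temperature.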

[12] = qHTS assay to identify small molecule antagonists of the retinoid acid receptor (RAR) signaling pathway - cell viability counter screen (AID 1159551); further: nearly all actives have a fitted effect of over 35% in size
Procedure, shortened: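 Following overnight attachment, C3RL4 reporter cells received DMSO-dissolved compounds and then retinol (1 uM final). Six hours later at 37 C, ATP content was measured by CellTiter-Glo luminescence.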

[13] = qHTS assay to identify small molecule agonists of the retinoic acid receptor (RAR) signaling pathway (AID 1159553); further: potency means the concentration at half of the fitted maximal effect
Procedure, shortened: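 Cell line C3RL4, RARE luciferase reporter. Treatment: compounds in DMSO, 6 hr, 37 C, 5% CO2, after overnight plating. Detection: luminescence, 30 min RT after reagent.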

[14] = qHTS assay to identify small molecule antagonists of the estrogen related receptor (ERR) signaling pathway - cell viability counter screen (AID 1224818);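 further: series mostly up to about 46 µM; viability measured after 17.5 h of compound exposure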
Procedure, shortened: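 Here, ERR cells are plated at 2,000 cells per well, allowed 6 h to attach, and treated with compounds in DMSO for 17.5 h at 37 C. CellTiter-Fluor is then added and fluorescence read after 30 min.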

[15] = qHTS assay to identify small molecule antagonists of the estrogen related receptor (ERR) signaling pathway (AID 1224819)
Procedure, shortened: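 LOPAC library screened for antagonism as reduced One-Glo luminescence in ERR reporter cells (2,000/well). Compounds were added after 6 h pre-incubation and left 18 h at 37C; reading followed a 30 min room-temperature reagent step.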

[16] = qHTS assay to identify small molecule agonists of the estrogen related receptor (ERR) signaling pathway (AID 1224820)
Procedure, shortened: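 ERR reporter cells (NTP line) plated 2,000/well, incubated 6 h at 37 C/5% CO2, then pinned with compounds in DMSO and held 18 h at 37 C. One-Glo added; luminescence read after 30 min at room temperature.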

[17] = system: estrogen-related receptor alpha (ERRalpha) with PGC-1alpha coactivator, human; assay: qHTS assay to identify small molecule antagonists of the estrogen related receptor signaling pathway with the pleiotropic PPARgamma coactivator (PGC) (AID 1224821; calls by dose curve)
Procedure, shortened: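 Cells engineered for PGC/ERR signalling (line from NTP) were plated 6 h at 37 C/5% CO2, then exposed to DMSO-dissolved compound for 18 h at 37 C. Luciferase activity was read by One-Glo luminescence after 30 min at room temperature.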

[18] = qHTS assay to identify small molecule antagonists of the estrogen related receptor signaling pathway with the pleiotropic PPARgamma coactivator (PGC) cell viability counter screen (AID 1224822;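 further: series mostly up to about 46 µM; viability read after 17.5 h compound exposure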)
Procedure, shortened: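 qHTS format, DMSO compound stocks pin-transferred onto PGC/ERR cells 6 h after plating; 17.5 h exposure at 37 C, then CellTiter-Fluor fluorescence.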

[19] = qHTS assay to identify small molecule agonists of the estrogen related receptor signaling pathway with the pleiotropic PPARgamma coactivator (PGC) (AID 1224823)
Procedure, shortened: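 PGC/ERR reporter cells were seeded, rested 6 h at 37 C/5% CO2, then exposed to compounds in DMSO by pin transfer for 18 h at 37 C. Luciferase activity was read as luminescence after One-Glo reagent and 30 min at room temperature.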

[20] = qHTS assay to identify small molecule antagonists of the retinoic acid receptor (RAR) signaling pathway (AID 1159552; further: nearly all actives have a fitted effect of over 50% in size)
Procedure, shortened: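 RARE-luc C3RL4 cells; cpds + 1 uM (final) retinol, 6 hr, 37 C/5% CO2; luciferase reagent, 30 min RT, luminescence readout. Inhibitors of retinol-driven signal scored.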

Chain of Retinoic acid receptor RXR-alpha (Homo sapiens) (P19793 whole entry, looked up): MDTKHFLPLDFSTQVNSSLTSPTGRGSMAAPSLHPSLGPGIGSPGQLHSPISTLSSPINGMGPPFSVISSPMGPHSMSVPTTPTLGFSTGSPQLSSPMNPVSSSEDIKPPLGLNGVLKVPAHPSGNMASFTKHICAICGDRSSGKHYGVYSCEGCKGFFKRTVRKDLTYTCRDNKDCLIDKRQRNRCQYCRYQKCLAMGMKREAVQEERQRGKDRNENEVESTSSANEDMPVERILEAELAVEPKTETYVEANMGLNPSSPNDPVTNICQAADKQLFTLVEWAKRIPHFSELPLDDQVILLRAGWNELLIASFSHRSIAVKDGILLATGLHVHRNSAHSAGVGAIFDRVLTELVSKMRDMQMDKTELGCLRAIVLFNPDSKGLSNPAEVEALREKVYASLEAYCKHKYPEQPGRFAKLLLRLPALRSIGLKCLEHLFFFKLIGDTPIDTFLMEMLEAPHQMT

Compound | outcome [1] | outcome [2] | outcome [3] | outcome [4] | outcome [5] | outcome [6] | Potency [7] | outcome [8] | outcome [9] | Potency [10] | Potency [11] | outcome [12] | Potency [13] | outcome [14] | outcome [15] | outcome [16] | outcome [17] | outcome [18] | outcome [19] | Potency [20]
Nc1ccn([C@@H]2O[C@H](CO)[C@@H](O)[C@@H]2O)c(=O)n1 | inactive | inactive | inactive | inactive | inactive | inactive | 8.63 µM (active) | inactive | inactive | inactive | inactive | inactive | inactive | inactive | inactive | inactive | inactive | inactive | inactive | –
CC(C)NNC(=O)c1ccncc1 | inactive | inactive | inactive | inactive | inactive | inactive | inactive | inactive | inactive | inactive | inactive | inactive | – | inactive | – | – | – | inactive | – | –
Nc1c2c(nc3c1CCC3)CCCC2 | inactive | inactive | inactive | inactive | inactive | inactive | inactive | inactive | inactive | inactive | inactive | inactive | inactive | – | – | – | – | – | – | –
CO/N=C(\C(=O)N[C@@H]1C(=O)N2C(C(=O)O)=C(CSc3nc(=O)c(O)nn3C)CS[C@H]12)c1csc(N)n1 | inactive | inactive | inactive | inactive | inactive | inactive | inactive | inactive | inactive | inactive | inactive | inactive | inactive | – | – | – | – | – | – | –
Cc1c(N)c(=O)n(-c2ccccc2)n1C | inactive | inactive | inactive | inactive | inactive | inactive | inactive | inactive | inactive | inactive | inactive | inactive | inactive | – | – | – | – | – | – | inactive
CCNS(=O)(=O)c1ccc(C)cc1 | inactive | inactive | inactive | inactive | inactive | inactive | inactive | inactive | inactive | inactive | inactive | inactive | inactive | – | – | – | – | – | – | –
CCCn1cc[n+](C)c1C | inactive | inactive | inactive | inactive | inactive | inactive | inactive | inactive | inactive | inactive | inactive | inactive | inactive | – | – | – | – | – | – | –
CCN1C=CN(C)C1C (centres undefined) | inactive | inactive | inactive | inactive | inactive | inactive | inactive | inactive | inactive | inactive | inactive | inactive | inactive | – | – | – | – | – | – | –
Cc1ccc(C(=O)c2ccc(CC(=O)O)n2C)cc1 | inactive | inactive | inactive | inactive | inactive | inactive | inactive | inactive | inactive | inactive | inactive | inactive | inactive | – | – | – | – | – | – | –
CCOC(=O)COc1cc(-n2ncc(C(F)(F)F)c(C)c2=O)c(F)cc1Cl | inactive | inactive | inactive | inactive | inactive | inactive | inactive | inactive | inactive | inactive | inactive | inactive | – | – | – | – | – | – | – | inactive
CCCCCCCCN1CCCC1=O | inactive | inactive | inactive | inactive | inactive | inactive | inactive | inactive | inactive | inactive | inactive | inactive | – | – | – | – | – | – | – | inactive
O=C(O)CCCC[P+](c1ccccc1)(c1ccccc1)c1ccccc1 | inactive | inactive | inactive | inactive | inactive | inactive | inactive | inactive | inactive | inactive | inactive | inactive | inactive | – | – | – | – | – | – | –
O=C1c2ccccc2C(=O)c2cc(O)ccc21 | inactive | inactive | inactive | inactive | inactive | inactive | inactive | inactive | inactive | inactive | inactive | inactive | 17.2 µM (active) | – | – | – | – | – | – | –
COc1cc(C(=O)NCc2ccc(OCCN(C)C)cc2)cc(OC)c1OC | inactive | inactive | inactive | inactive | inactive | inactive | inactive | inactive | inactive | inactive | inactive | inactive | inactive | – | – | – | – | – | – | –
CC(C)CCCO | inactive | inactive | inactive | inactive | inactive | inactive | inactive | inactive | inactive | inactive | inactive | inactive | inactive | – | – | – | – | – | – | –
FB(F)F | inactive | inactive | inactive | inactive | inactive | inactive | inactive | inactive | inactive | inactive | inactive | inactive | inactive | – | – | – | – | – | – | –
C=C(C)C(=O)OCCOCCOCCOCCOC(=O)C(=C)C | inactive | inactive | inactive | inactive | inactive | inactive | inactive | inactive | inactive | inactive | inactive | inactive | – | – | – | – | – | – | – | inactive
